Measurements taken from PubChem BioAssay AID2669 (National Center for Advancing Translational Sciences (NCATS), 2010).
Several values for one entry are separate records, joined by “and”; a condition that tells them apart may be missing. Equal entries are not always repeated. Results filed as inconclusive are left out. Activity calls are given as the source filed them. The call rests on the fitted dose curve; in most records, active means well fitted inhibition curve with a large enough effect; inconclusive means small, poorly fitted or top-dose-only effect, or effect the other way; inactive means flat fitted curve, though single readings scatter.

Assay: qHTS Assay Multiplex Screening to Identify Dual Action Probes in a Cell Model of Huntington: Cytoprotection (Protease relase)
Conditions: PC12 HttQ103 cells, Cytotox-Glo protease release, 40 h; series mostly up to 46.1 µM
Description: NIH Chemical Genomics Center [NCGC]
NIH Molecular Libraries Probe Production centers Network [MLPCN]
Assay Submitter (PI): Wei Zheng
Huntington's disease is a neurodegenerative disorder caused by a trinucleotide repeat expansion in Exon 1 of the Huntingtin gene. The CAG trinucleotide encodes glutamine and polyglutamine expansions cause cell death in selective areas of the brain. Huntington polyglutamine repeats have the tendency to form aggregates which are observable in later stages of the disease. The exact nature of the aggregates, whether toxic, protective, or insignificant, is unclear.
A stable PC12 cell line containing a gene fusion of Exon 1 of the Huntingtin gene linked to GFP under the control of the inducible ecdysone promoter were used as the cell-based model of Huntington Disease for high throughput screening. Exon 1 of the Huntingtin gene contained an expansion of 103 polyglutamines (Q103) which, when expressed, caused cell death and distinct, bright GFP aggregates. The amount of cell death and the size and intensity of GFP aggregates increased over time and induction level. In the primary screen, cell death were quantified with a measurement of ATP content in the cells. A maximal 40-50% of cell death was observed when the Huntington gene was induced in this cell line.
We optimized this assay in a homogeneous 1536 well format. A quantitative high throughput screen (qHTS) was conducted on the PC12 cells which were induced to express the toxic fusion construct. Small molecules which prevented cell death were considered hits, and were further studied. The present assay is an alternate assay for cytoprotection using Promega's Cytotox-Glo reagent.
PC12 cells stably containing a construct with an ecdysone inducible promoter expressing GFP fused to the exon 1 of HTTQ103 (Huntington protein which containing a 103 ployglutamine expansion) were used.
NCGC Assay Protocol Summary:
Sequence, Parameter, Description
1, Reagent, 5 uL 1500 cells/well 1536 TC treated White clear bottom plate
2, Compound, 23 nL Tebufenozide inducer (100 nM final) to all columns
3, Compound, 23 nL 40 uM to 0.5 nM Libraries
5, Reagent, 2 ul Promega's Cytotox-Glo assay reagent
6, Detector, 4 sec integration with a Viewlux Luminescent
Media consisted of phenol red free DMEM + 5% equine serum (Hyclone # SH30072.03 ), 5% supplemented Bovine Calf Serum (Hyclone # SH30074.03 ), 1x pen/strep, no G418

| SMILES | Potency |
| --- | --- |
| CS(=O)(=O)c1ccc([C@H](O)[C@H](CO)NC(=O)C(Cl)Cl)cc1 | inactive |
| COc1ccc(NC(=O)c2sc(SC)nc2N)cc1 | 4.47 µM (active) |
| O=C(O)CCN1C(=O)/C(=C\c2ccc(-c3nc4ccccc4s3)o2)SC1=S | 5.62 µM (active) |
| COc1cccc(C(=O)Nc2ccc(F)c(F)c2F)c1 | 7.08 µM (active) |
| C=C(C)C(=O)OCCCCCCOc1ccc(C(=O)O)cc1 | 2.24 µM (active) |
| O=C(NCN1C(=O)C2C3C=CC(C3)C2C1=O)Nc1ccccn1 (stereo not given) | inactive |
| CCC(=O)O[C@]1(C(=O)CCl)[C@@H](C)C[C@H]2[C@@H]3CCC4=CC(=O)C=C[C@]4(C)[C@@]3(F)[C@@H](O)C[C@@]21C | inactive |
| COc1cccc(-c2csc3ncnc(Sc4nnnn4C)c23)c1 | 7.08 µM (active) |
| Cc1nnc(C)n1/N=C/c1cc(Br)cc(Br)c1O | inactive |
| C[C@]12CC[C@@H]3c4ccc(OC(=O)c5ccccc5)cc4CC[C@H]3[C@@H]1CC[C@@H]2O | inactive |
| Cn1nnnc1Sc1ncnc2scc(-c3ccc(Br)cc3)c12 | 7.08 µM (active) |
| CCCCCCCCNc1ncnc2ccccc12 | inactive |
| Cc1ccccc1N=C(N)Nc1ccccc1C | inactive |
| Cc1ccc(S(=O)(=O)CCc2nc3ccccc3n2CCC#N)cc1 | 25.1 µM (active) |
| Cn1nnnc1Sc1ncnc2scc(-c3ccc(S(C)(=O)=O)cc3)c12 | 11.2 µM (active) |
| Cn1nnnc1Sc1ncnc2scc(-c3ccc([N+](=O)[O-])cc3)c12 | 8.91 µM (active) |
| Cn1nnnc1Sc1ncnc2scc(-c3ccccc3Cl)c12 | 15.8 µM (active) |
| COc1ccc(-c2csc3ncnc(Sc4nnnn4C)c23)cc1 | 11.2 µM (active) |
| Cn1nnnc1Sc1ncnc2scc(-c3ccccc3)c12 | 2.82 µM (active) and 7.94 µM (active) |
| O=C(c1ccccc1)c1ccc2n1CCC2C(=O)O (stereo not given) | 3.98 µM (active) |

| SMILES | Potency |
| --- | --- |
| O=Nc1c(-c2c(O)[nH]c3ccccc23)[nH]c2ccccc12 | 631 nM (active) and 1.41 µM (active) |
| Cn1nnnc1Sc1ncnc2scc(-c3ccc(C(=O)OC(C)(C)C)cc3)c12 | 14.1 µM (active) |
| COc1cc(Cc2cnc(N)nc2N)cc(OC)c1OC | inactive |
| Cn1nnnc1Sc1ncnc2scc(-c3ccsc3)c12 | 7.94 µM (active) |
| Cn1nnnc1Sc1ncnc2scc(-c3ccc[nH]3)c12 | 8.91 µM (active) |
| C#CCN(C)CCCOc1ccc(Cl)cc1Cl | inactive |
| CCN(Cc1ccncc1)C(=O)c1cc(Br)cc(Br)c1O | inactive |
| Cc1noc(C)c1COC(=O)Cc1ccc(Cl)cc1 | inactive |
| COc1cc(-c2nc(S(=O)(=O)c3ccc(C)cc3)c(N(C)C)o2)cc(OC)c1OC | inactive |
| COc1ccc(C)cc1NC(=O)C(Sc1nnnn1C)c1ccccc1 (stereo not given) | inactive |
| NC(=O)c1sc2nc3c(c(-c4cccs4)c2c1N)CCCCC3 | inactive |
| C=CS(=O)(=O)c1ccc(Oc2ccc(S(=O)(=O)C=C)cc2)cc1 | 10 µM (active) |
| CN(C)CCCSc1ccccc1NC(=O)/C=C\c1ccccc1 | 6.31 µM (active) |
| Cn1c(C(=O)N2CCN(c3ccc(Cl)cc3)CC2)cc2c(=O)[nH]c3ccccc3c21 | inactive |
| Cn1nnnc1Sc1ncnc2scc(-c3cccc(F)c3)c12 | 11.2 µM (active) |
| O=C(O)c1cc(=O)c2ccc(Cl)cc2[nH]1 | inactive |
| Cn1nnnc1Sc1ncnc2scc(-c3cccc(C#N)c3)c12 | 10 µM (active) |
| O=C(Nc1ccccc1)C1=C(O)CC(c2ccco2)CC1=Nc1ccccc1 (stereo not given) | inactive |
| C[C@@H]1CNCCN1S(=O)(=O)c1cccc2cnccc12 | inactive |
| Cn1nnnc1Sc1ncnc2scc(-c3ccc4c(=O)ccoc4c3)c12 | 7.94 µM (active) |
